# Results: PubChem BioAssay (NCI)
# Compounds without any hit were thinned out: in the full panel of roughly 83,000, 20% have a hit.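 Cell lines were cultured in 96-well plates, exposed to a single compound concentration, and assessed for percent growth 48 hours later.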 Values without a mark were called inactive. Calls of active or inactive are those of the source. How the source made its calls: active means growth percent below 10; inactive means the rest.
# Columns and labels:
# Test in all cases: NCI-60 one-dose screen, 48 h (100 = growth as untreated, 0 = no growth, -100 = all killed)
# Settings in all cases: 10 µM
# [1] = system: HCT-15 colon
# [2] = system: HT29 colon
# [3] = system: SNB-75 CNS
# [4] = system: U251 CNS
# [5] = system: PC-3 prostate
# [6] = system: SK-MEL-5 melanoma
# [7] = system: UACC-62 melanoma
# [8] = system: LOX IMVI melanoma
# [9] = system: SK-MEL-28 melanoma
# [10] = system: SNB-19 CNS
Compound,growth [1],growth [2],growth [3],growth [4],growth [5],growth [6],growth [7],growth [8],growth [9],growth [10]
Cn1cc(/C=N/Nc2cccc(Cl)n2)c2ccccc21,28.2%,44.1%,70.7%,56.2%,58.4%,71.7%,67.7%,50.1%,104%,
CC[C@]12C=CCN3CC[C@@]4(c5cc(C#CCNc6ccc(C)c(Nc7nccc(-c8cccnc8)n7)c6)c(OC)cc5N(C)[C@H]4[C@@](O)(C(=O)OC)[C@@H]1OC(C)=O)C32 (stereo not given in full),25.9%,25.8%,77.7%,40.8%,37.5%,32.1%,69.4%,38.6%,37.5%,
CN1CCN(c2ccc(C(=O)/C=C/c3cc(Br)ccc3F)cc2)CC1,-22.6% (active),-13.2% (active),40.1%,23.8%,37.1%,18.6%,64%,,90.8%,
CN1CCN(c2ccc(Nc3nc(NCCNC(=O)c4ccc(C(F)(F)F)cc4)c4sccc4n3)cc2)CC1,-42.6% (active),-67% (active),-10.7% (active),-17.7% (active),41%,-99.5% (active),-89.7% (active),-93.9% (active),-96.3% (active),
O=c1oc2ccc(-c3ccc(F)cc3F)cc2c(=O)n1-c1ccc(F)c(Cl)c1,-23.6% (active),23.1%,-23.7% (active),7.08% (active),5.69% (active),-91.6% (active),-60.2% (active),-69.9% (active),-21% (active),
CCOP(=O)(OCC)O[C@H]1CCC(=O)[C@@H]2[C@H]1[C@H]1C[C@@H]3[C@@]4(C)CCCC(C)(C(=O)OC)[C@@H]4CC[C@@]23C=C1C(C)C (stereo not given in full),49.8%,42.5%,100%,42.1%,23.5%,18.1%,46.1%,62.4%,72.7%,
COc1cccc2nc(Nc3ccc(F)c(NC(=O)c4ccc(CN5CCN(C)CC5)c(C(F)(F)F)c4)c3)ccc12,-83% (active),-30.2% (active),-3.82% (active),,-8.36% (active),-94.9% (active),-82.1% (active),-100% (active),-84% (active),
O=C(CSc1nnc(-c2ccc3nc(-c4ccc(Cl)cc4)[nH]c3c2)o1)Nc1ccc(Br)cc1,-64.2% (active),-15.8% (active),5.11% (active),-63.9% (active),5.11% (active),-36.9% (active),-90.8% (active),-100% (active),-94.4% (active),
CN(CCO)c1oc(-c2ccccc2)nc1[P+](c1ccccc1)(c1ccccc1)c1ccccc1,51.4%,7.78% (active),-2.5% (active),15.3%,10.8%,-93.3% (active),-30.2% (active),,12%,
O=c1[nH]c2ccccc2cc1CSc1ccc(Nc2nccc(-c3ccc(Cl)cc3)n2)cc1,8.92% (active),0.0418% (active),-41.8% (active),-72.3% (active),8.58% (active),48.2%,23.7%,-79.6% (active),43.2%,
COc1cc(/C=C/C(=O)c2ccc(F)cc2)ccc1Oc1nc(Nc2ccc(F)cc2)nc(N(C)C)n1,37.2%,60.4%,72.5%,9.68% (active),63.9%,40%,51%,-56.3% (active),62%,
Cc1ccc(/C(CSc2nnc(-c3c[nH]c4ccccc34)n2-c2ccccc2)=N/O)cc1,-62.4% (active),6.35% (active),-44.2% (active),,-46.5% (active),34.1%,-52.6% (active),-88.2% (active),62.5%,
CS(=O)(=O)Nc1ccc(-c2ccc3c(c2)ncn3-c2ccc(NC(=O)Nc3ccc(Cl)c(C(F)(F)F)c3)cc2)cc1,-91.3% (active),-84.1% (active),-42% (active),-87.4% (active),-57.5% (active),-97.7% (active),-85.8% (active),-97% (active),-78.1% (active),
Cc1nc(Nc2nc(C)c3ccc(OCCN4CCOCC4)cc3n2)[nH]c(=O)c1C,-48.7% (active),-56.9% (active),25.9%,8.71% (active),11.5%,-97.1% (active),-84.6% (active),-51.7% (active),-21.3% (active),
O=C1Nc2cc(Cl)ccc2/C1=C/c1cccc(OCc2ccc(Br)cc2F)c1,5.07% (active),5.13% (active),-0.373% (active),-1.12% (active),19.3%,-6.52% (active),8.35% (active),-45.9% (active),36.4%,
COc1ccc(N(C)c2cc(C#N)nc3ccccc23)cc1N,0.224% (active),-22.1% (active),15.3%,9.78% (active),30.3%,-47.7% (active),23.5%,15%,56.3%,
NC(=Nc1ccc(OCCCCCCCCn2ccnn2)cc1)c1ccccc1,15.8%,,61.2%,12.2%,35.8%,,41.8%,26.6%,49.2%,41.7%
COc1ccc(/C=C/C(=O)c2ccc(NC(=O)CN3C(=O)NC(C)(c4ccccc4)C3=O)cc2)cc1 (stereo not given),75.7%,67.6%,96.8%,67.7%,61.4%,60.1%,50%,56.5%,93.8%,
Cc1ccc(-c2ccc(SCC(=O)Nc3ccc(Cl)c(C(F)(F)F)c3)nn2)cc1,14.9%,-19.7% (active),-23.5% (active),16.5%,28.7%,18.9%,15.5%,33.9%,57.6%,
COc1cc2c(cc1OC)CN(CCCCOc1cc(O)c3c(=O)cc(-c4ccccc4)oc3c1)CC2,21.4%,-6.93% (active),98.9%,49.8%,63.1%,17.1%,40.4%,-66.1% (active),-8.78% (active),
